Our source for the Potency values is PubChem BioAssay (Tox21).

The structures appear in SMILES notation. Inconclusive results are not listed. Where a call stands in place of a potency, no number is given. Calls of active or inactive are those of the source. Calls come from the whole dose curve; as a rule, active = well fitted cell-killing curve with a large enough effect in the repeat runs; inconclusive = weak or mixed curves, or effect the other way; inactive = no such curve, though single readings can be large or run the other way.
Potency is the fitted concentration of half-maximal effect.

This experiment is described as follows: qHTS assay to identify small molecule antagonists of the retinoid-related orphan receptor gamma (ROR-gamma) signaling pathway - cell viability counter screen (AID 1159520). Note: nearly all actives have a fitted effect of over 50% in size. Particulars: Tet-on RORgamma CHO cells viability, ATP luminescence, 16 h; series mostly up to 92.4 µM. The source says:
U.S. Tox21 Program National Center for Advancing Translational Sciences [NCATS] NIH Chemical Genomics Center [NCGC] U.S. Environmental Protection Agency [EPA] National Institutes of Environmental Health Sciences [NIEHS] National Toxicology Program [NTP] U.S. Food and Drug Administration [FDA] Tox21 Assay Overview: Nuclear steroid hormone receptors are involved in many biological processes including inflammatory responses, cell proliferation, and apoptosis. Environmental factors or compounds disrupting these nuclear receptor pathways and gene expression may promote susceptibility to immunotoxicants and autoimmune diseases. One important group of these expression factors are the retinoid-related orphan receptors. To assess compounds that may interfere with the retinoid-related orphan receptor gamma (ROR-gamma) transcription factor, a cell-based luciferase assay was used. The CHO cell-based assay utilizes a TET-inducible ROR expression factor and ROR response element-LUC reporter gene. Reporter gene activity was induced using Doxycycline Hyclate and measured after 16 hr incubation. Tet-on ROR gamma CHO cells were used to screen against the Tox21 10K compound library for cytotoxicity by measuring the viability of the cells based on the quantitation of the ATP.
Tox21 Assay Protocol Summary: Tet-on ROR gamma CHO cells were dispensed at 1,000 cells in 4 uL of culture medium per well into white wall/solid bottom 1536-well plates using a Multidrop Combi (Thermo Scientific, Waltham, MA) dispenser. Following incubation at 37 C and 5% CO2 for 4 hr, 23 nL of compounds dissolved in DMSO, positive controls or DMSO only were transferred by a Pintool station (Kalypsys, San Diego, CA) and after 2 hr incubation at 37 C, one ul of 1 uM (final concentration) of Doxycycline Hyclate was added to all the wells by using a Flying Reagent Dispenser (FRD) (Aurora Discovery, San Diego, CA). After 16 hr incubation at 37 C and 5% CO2, 5 uL of CellTiter-Glo reagent (Promega Corporation, Madison, WI) was added to each assay plate using FRD. After 30 min incubation at room temperature, luminescence was quantified on a ViewLux plate reader (Perkin Elmer, Waltham, MA).
(In qHTS, concentration-response curves come from the screen itself.)
As for `O=[N+]([O-])c1cccc(C(F)(F)F)c1`, the Potency entry is “inactive”. In the case of `Cc1ccc(C(C)C)cc2c(C)ccc1-2`, the Potency entry was “inactive”. In the case of `FC(F)(F)c1cccc(Cl)c1`, the Potency result was “inactive”. The entry for `Fc1ccc(C(c2ccc(F)cc2)N2CCNCC2)cc1` is “inactive”; for `Cc1nc(-c2ccc(Cl)cc2)oc1COC(C)(C)C(=O)O` it is “inactive”; for `OC1CCCc2ccccc21` (stereo not given) it is “inactive”.

For `S=c1nccc[nH]1`, the Potency result was “inactive”. Consider `CCCCOC(=O)CC`, for which the Potency entry was “inactive”. Consider `Clc1ccnc(Cl)n1`, for which the Potency entry was “inactive”.

As to `CCCCCc1ccc(Cl)cc1`, the Potency result is “inactive”.

With `CCC(CC)C(C)CCOC(C)=O` (stereo not given), the Potency entry is “inactive”. For `C=CC(=O)OCCOC(=O)C=C`, the Potency entry was “inactive”. Regarding `COC(C)=O`, the Potency result was “inactive”.

For the compound `O=C1CCCCCCCCCCCCCCCO1`, the Potency entry is “inactive”. As to `C#C[C@]1(OC(C)=O)CC[C@H]2[C@@H]3CCC4=C/C(=N/O)CC[C@@H]4[C@H]3CC[C@@]21CC`, the Potency result was “inactive”. On to `Cc1c(C)c2c(c(C)c1O)CC[C@@](C)(CCC[C@H](C)CCC[C@H](C)CCCC(C)C)O2`, for which the Potency entry was “inactive”. With `CCN1C(=O)c2ccccc2C1Nc1ccc(OCCN2CCCCC2)cc1` (stereo not given), the Potency result is “inactive”.

In the case of `Cc1cccc(C(=O)O)c1O`, the Potency entry is “inactive”. Regarding `C#Cc1ccc(-c2ccccc2F)cc1`, the Potency result is “inactive”. Regarding `CCO[Si](OCC)(OCC)OCC`, the Potency result was “inactive”.

Consider `O=C(O)[C@H](O)[C@@H](O)[C@H](O[C@@H]1O[C@H](CO)[C@H](O)[C@H](O)[C@H]1O)[C@H](O)CO`, for which the Potency result was “inactive”.

Turning to `Nc1nc2c(ncn2COCCO)c(=O)[nH]1`, the Potency result is “inactive”. The figure for `CC(C)=CCNc1ncnc2c1ncn2[C@@H]1O[C@H](CO)[C@@H](O)[C@H]1O` is 10.6 µM (active); for `CCCCC/C=C\C/C=C\CCCCCCCC(=O)O` it is “inactive”; for `O=C1CCc2ccc(OCCCCN3CCN(c4cccc(Cl)c4Cl)CC3)cc2N1` it is “inactive”. The entry for `CC(C)(C)NSc1nc2ccccc2s1` is “inactive”; for `CC1(C)CC(O)CC(C)(C)N1` it is “inactive”. Under `CCCCOC(=O)CO` stands “inactive”. For the compound `CCCNCCC`, the Potency result was “inactive”.

Regarding `CCC(CC)(CC(=O)Nc1cccc(/C=C/c2nc(C3CCC3)cs2)c1)C(=O)O`, the Potency entry was “inactive”. For the compound `O=C(O)c1ccc2cc(C(=O)O)ccc2c1`, the Potency entry was “inactive”. As to `CCCCCC/C=C\CCCCCCCC(=O)O`, the Potency entry is “inactive”. Under `CC(C)(C)C1CCC(=O)CC1` stands “inactive”; under `CN(C)Cc1cc(C(C)(C)C)c(O)c(C(C)(C)C)c1`, “inactive”; under `Cc1cc(=O)oc2cc(O)cc(O)c12`, “inactive”. `Cc1cc(C(C)(C)C)c(O)c(C)c1Cn1c(=O)n(Cc2c(C)cc(C(C)(C)C)c(O)c2C)c(=O)n(Cc2c(C)cc(C(C)(C)C)c(O)c2C)c1=O`: the Potency entry was “inactive”. With `Cc1cccc(C)c1NC(=O)c1ccc(N)cc1`, the Potency entry was “inactive”. Take `CCCCCCC1CCCC(=O)O1` (stereo not given): the Potency entry was “inactive”.

As for `CC1(C)CCC[C@]2(C)[C@H]3CCO[C@]3(C)CC[C@@H]12`, the Potency result is “inactive”. On to `COc1cc(/C=C/c2ccccc2)oc(=O)c1`, for which the Potency result is “inactive”.
